# Laboratory results taken from ChEMBL document CHEMBL2218924, “A broad activity screen in support of a chemogenomic map for kinase signalling research and drug discovery” (Biochem J, 2013).
# Experiments:
# [1] = target: Fibroblast growth factor receptor 2 (Homo sapiens) (UniProt P21802); conditions: at 1 µM
# [2] = target: Fibroblast growth factor receptor 2 (Homo sapiens) (UniProt P21802); conditions: at 10 µM
# [3] = target: Tyrosine-protein kinase Fes/Fps (Homo sapiens) (UniProt P07332); conditions: at 1 µM
# [4] = target: Tyrosine-protein kinase Fes/Fps (Homo sapiens) (UniProt P07332); conditions: at 10 µM
# [5] = target: Tyrosine-protein kinase Fgr (Homo sapiens) (UniProt P09769); conditions: at 10 µM
# [6] = target: Focal adhesion kinase 1 (Homo sapiens) (UniProt Q05397); conditions: at 10 µM
# [7] = target: Fibroblast growth factor receptor 3 (Homo sapiens) (UniProt P22607); conditions: at 1 µM
# [8] = target: Fibroblast growth factor receptor 3 (Homo sapiens) (UniProt P22607); conditions: at 10 µM
# [9] = target: Fibroblast growth factor receptor 4 (Homo sapiens) (UniProt P22455); conditions: at 10 µM
# [10] = target: Tyrosine-protein kinase Fer (Homo sapiens) (UniProt P16591); conditions: at 1 µM
# [11] = target: Tyrosine-protein kinase Fer (Homo sapiens) (UniProt P16591); conditions: at 10 µM
# [12] = target: Tyrosine-protein kinase Fgr (Homo sapiens) (UniProt P09769); conditions: at 1 µM
# [13] = target: Receptor-type tyrosine-protein kinase FLT3 (Homo sapiens) (UniProt P36888); conditions: at 1 µM
# [14] = target: Receptor-type tyrosine-protein kinase FLT3 (Homo sapiens) (UniProt P36888); conditions: at 10 µM
# [15] = target: Vascular endothelial growth factor receptor 3 (Homo sapiens) (UniProt P35916); conditions: at 1 µM
# [16] = target: Fibroblast growth factor receptor 4 (Homo sapiens) (UniProt P22455); conditions: at 1 µM
# [17] = target: Vascular endothelial growth factor receptor 1 (Homo sapiens) (UniProt P17948); conditions: at 1 µM
# [18] = target: Vascular endothelial growth factor receptor 1 (Homo sapiens) (UniProt P17948); conditions: at 10 µM
# [19] = target: Fibroblast growth factor receptor 1 (Homo sapiens) (UniProt P11362); conditions: at 1 µM
# [20] = target: Fibroblast growth factor receptor 1 (Homo sapiens) (UniProt P11362); conditions: at 10 µM
# Fibroblast growth factor receptor 4 (Homo sapiens), sequence (P22455 22-802 limits assumed): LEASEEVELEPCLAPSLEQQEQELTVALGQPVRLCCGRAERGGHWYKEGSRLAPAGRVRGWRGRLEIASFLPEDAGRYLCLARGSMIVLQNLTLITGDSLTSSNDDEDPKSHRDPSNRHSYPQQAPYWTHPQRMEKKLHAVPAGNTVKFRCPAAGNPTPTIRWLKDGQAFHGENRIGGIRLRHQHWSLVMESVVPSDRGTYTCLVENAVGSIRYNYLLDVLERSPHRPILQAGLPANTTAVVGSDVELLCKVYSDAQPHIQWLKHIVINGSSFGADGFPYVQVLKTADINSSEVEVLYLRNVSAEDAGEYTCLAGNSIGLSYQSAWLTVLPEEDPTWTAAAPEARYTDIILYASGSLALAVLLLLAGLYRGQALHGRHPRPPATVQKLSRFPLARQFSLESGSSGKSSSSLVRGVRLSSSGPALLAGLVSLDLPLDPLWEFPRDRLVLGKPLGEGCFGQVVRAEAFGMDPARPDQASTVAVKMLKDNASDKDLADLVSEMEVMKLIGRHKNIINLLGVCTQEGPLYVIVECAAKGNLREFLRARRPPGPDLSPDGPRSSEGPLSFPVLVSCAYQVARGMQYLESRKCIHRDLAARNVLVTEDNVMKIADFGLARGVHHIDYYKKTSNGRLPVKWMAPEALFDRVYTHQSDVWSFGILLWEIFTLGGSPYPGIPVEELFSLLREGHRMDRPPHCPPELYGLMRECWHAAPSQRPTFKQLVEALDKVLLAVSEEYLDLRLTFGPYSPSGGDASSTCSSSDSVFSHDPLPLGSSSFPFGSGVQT
# Vascular endothelial growth factor receptor 1 (Homo sapiens), sequence (P17948 whole entry): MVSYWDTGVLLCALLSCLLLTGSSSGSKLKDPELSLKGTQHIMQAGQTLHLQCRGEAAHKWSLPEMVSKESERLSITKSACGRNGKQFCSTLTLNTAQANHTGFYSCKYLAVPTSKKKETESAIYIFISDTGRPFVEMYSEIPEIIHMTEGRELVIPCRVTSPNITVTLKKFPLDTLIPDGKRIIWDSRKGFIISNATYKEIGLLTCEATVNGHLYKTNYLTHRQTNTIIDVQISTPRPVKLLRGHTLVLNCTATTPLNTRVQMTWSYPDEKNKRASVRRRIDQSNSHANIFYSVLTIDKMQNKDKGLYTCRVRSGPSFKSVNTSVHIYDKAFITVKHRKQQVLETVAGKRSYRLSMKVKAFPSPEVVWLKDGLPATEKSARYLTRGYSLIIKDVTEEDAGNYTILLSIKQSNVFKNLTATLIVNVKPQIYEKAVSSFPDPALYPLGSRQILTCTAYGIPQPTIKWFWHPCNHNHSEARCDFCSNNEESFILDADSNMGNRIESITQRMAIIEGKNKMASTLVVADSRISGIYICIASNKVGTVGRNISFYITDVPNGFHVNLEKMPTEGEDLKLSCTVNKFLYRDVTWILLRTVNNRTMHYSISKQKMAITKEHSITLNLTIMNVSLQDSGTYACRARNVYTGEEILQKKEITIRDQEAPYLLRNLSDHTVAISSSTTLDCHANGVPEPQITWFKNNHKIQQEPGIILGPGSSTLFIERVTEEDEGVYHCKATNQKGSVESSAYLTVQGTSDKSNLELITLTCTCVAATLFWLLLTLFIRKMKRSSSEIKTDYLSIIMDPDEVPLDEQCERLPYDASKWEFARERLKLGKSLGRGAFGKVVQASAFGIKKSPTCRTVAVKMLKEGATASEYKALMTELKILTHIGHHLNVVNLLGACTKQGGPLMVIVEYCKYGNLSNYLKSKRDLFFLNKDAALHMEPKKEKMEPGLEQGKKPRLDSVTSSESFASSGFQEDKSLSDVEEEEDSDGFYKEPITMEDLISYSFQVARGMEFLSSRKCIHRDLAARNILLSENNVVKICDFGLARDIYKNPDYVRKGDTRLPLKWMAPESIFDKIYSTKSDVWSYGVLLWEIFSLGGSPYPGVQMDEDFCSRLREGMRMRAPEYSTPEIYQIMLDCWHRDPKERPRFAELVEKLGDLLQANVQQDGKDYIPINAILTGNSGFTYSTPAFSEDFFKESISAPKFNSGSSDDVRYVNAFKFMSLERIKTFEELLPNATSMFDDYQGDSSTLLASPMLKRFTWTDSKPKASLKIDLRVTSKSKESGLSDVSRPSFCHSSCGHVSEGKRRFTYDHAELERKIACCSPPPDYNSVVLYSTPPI
# Fibroblast growth factor receptor 2 (Homo sapiens), sequence (P21802 22-821 limits assumed): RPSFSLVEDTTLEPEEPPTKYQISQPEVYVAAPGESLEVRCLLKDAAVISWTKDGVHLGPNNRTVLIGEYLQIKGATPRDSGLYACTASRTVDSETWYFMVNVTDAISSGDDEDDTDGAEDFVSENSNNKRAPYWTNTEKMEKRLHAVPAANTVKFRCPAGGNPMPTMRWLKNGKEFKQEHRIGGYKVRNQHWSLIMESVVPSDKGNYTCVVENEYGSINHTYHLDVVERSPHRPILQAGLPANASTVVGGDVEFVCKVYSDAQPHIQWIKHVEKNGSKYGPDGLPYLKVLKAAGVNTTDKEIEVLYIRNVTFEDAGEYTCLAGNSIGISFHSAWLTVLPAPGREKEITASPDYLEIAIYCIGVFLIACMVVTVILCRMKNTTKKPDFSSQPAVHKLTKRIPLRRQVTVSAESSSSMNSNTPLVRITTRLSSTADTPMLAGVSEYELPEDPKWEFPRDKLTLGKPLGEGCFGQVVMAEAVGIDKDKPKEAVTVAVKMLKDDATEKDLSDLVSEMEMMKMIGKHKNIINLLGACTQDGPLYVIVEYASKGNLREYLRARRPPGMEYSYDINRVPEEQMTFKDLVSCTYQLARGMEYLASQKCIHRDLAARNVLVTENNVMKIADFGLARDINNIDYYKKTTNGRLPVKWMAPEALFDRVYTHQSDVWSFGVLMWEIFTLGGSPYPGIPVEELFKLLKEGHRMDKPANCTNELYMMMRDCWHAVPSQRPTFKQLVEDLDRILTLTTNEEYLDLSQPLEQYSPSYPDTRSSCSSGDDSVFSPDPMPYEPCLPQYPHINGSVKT
# Vascular endothelial growth factor receptor 3 (Homo sapiens), sequence (P35916 whole entry): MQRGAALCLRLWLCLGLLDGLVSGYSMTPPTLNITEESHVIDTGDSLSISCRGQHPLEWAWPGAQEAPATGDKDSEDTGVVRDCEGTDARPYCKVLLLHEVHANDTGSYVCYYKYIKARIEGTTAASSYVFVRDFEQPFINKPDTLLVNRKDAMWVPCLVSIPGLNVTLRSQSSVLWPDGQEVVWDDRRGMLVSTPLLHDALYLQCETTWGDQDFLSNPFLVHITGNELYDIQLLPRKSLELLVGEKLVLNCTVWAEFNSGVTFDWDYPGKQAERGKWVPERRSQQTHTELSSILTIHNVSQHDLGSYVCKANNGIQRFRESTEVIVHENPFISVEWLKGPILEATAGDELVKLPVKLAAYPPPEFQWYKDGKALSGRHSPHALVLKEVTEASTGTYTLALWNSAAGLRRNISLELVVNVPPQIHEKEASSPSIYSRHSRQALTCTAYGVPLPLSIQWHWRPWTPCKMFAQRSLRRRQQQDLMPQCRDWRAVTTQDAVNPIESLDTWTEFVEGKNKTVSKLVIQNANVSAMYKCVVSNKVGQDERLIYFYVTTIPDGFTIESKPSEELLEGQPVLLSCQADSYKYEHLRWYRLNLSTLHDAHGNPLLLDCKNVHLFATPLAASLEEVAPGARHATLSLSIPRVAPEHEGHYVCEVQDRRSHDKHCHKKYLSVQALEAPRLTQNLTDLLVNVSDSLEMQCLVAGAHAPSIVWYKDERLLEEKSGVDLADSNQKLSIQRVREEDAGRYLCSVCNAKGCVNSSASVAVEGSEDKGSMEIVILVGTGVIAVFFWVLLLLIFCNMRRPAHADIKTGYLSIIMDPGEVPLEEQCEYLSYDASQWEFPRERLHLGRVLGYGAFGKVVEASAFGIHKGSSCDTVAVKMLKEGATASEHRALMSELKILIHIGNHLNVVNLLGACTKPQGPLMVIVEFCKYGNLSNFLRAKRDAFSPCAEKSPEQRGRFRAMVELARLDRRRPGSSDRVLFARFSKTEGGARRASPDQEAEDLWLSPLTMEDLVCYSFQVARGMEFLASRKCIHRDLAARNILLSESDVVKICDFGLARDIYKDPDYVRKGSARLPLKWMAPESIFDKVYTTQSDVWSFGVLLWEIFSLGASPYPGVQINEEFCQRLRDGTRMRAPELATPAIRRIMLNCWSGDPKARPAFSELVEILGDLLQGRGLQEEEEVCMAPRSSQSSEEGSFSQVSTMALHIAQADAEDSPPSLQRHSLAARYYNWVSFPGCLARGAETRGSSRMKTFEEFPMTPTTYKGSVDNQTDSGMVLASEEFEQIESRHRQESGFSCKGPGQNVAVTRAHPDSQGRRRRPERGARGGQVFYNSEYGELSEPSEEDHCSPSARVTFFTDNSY
# Tyrosine-protein kinase Fgr (Homo sapiens), sequence (P09769 2-529 limits assumed): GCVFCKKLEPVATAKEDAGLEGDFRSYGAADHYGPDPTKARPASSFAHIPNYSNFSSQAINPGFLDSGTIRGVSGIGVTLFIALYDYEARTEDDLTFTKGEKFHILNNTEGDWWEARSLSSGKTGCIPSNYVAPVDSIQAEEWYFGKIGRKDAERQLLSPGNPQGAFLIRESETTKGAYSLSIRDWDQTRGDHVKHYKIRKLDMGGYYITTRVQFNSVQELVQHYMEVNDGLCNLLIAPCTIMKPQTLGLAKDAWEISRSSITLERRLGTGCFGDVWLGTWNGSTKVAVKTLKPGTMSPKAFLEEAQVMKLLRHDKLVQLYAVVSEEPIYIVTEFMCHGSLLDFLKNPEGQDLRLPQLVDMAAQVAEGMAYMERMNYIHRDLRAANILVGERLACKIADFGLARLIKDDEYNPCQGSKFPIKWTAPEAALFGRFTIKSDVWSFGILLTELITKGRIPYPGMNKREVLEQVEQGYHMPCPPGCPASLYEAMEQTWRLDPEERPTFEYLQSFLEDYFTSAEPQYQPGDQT
structure (smiles),measurement,setting,value
N#C/C(=C\c1ccc(O)c(O)c1)C(=O)NCc1ccccc1,residual activity,[1],103%
same,residual activity,[2],120%
same,residual activity,[3],124%
same,residual activity,[4],76%
same,residual activity,[5],82%
CC(C)[C@H](CO)Nc1nc(Nc2cc(N)cc(Cl)c2)c2ncn(C(C)C)c2n1,residual activity,[6],3%
same,residual activity,[1],84%
same,residual activity,[2],22%
same,residual activity,[7],92%
same,residual activity,[8],20%
same,residual activity,[9],88%
same,residual activity,[10],88%
same,residual activity,[11],23%
same,residual activity,[3],57%
same,residual activity,[4],12%
same,residual activity,[12],33%
same,residual activity,[5],3%
same,residual activity,[13],12%
same,residual activity,[14],2%
same,residual activity,[15],11%
NC(=O)c1ccc(-c2nc(-c3ccc4c(c3)OCCO4)c(-c3ccccn3)[nH]2)cc1,residual activity,[1],117%
same,residual activity,[2],82%
same,residual activity,[16],122%
same,residual activity,[9],95%
same,residual activity,[17],82%
same,residual activity,[18],70%
same,residual activity,[13],64%
same,residual activity,[14],51%
same,residual activity,[15],79%
O=C(O)/C=C/c1cc(Br)c(Br)c(Br)c1Br,residual activity,[6],98%
same,residual activity,[2],94%
same,residual activity,[7],103%
same,residual activity,[8],99%
same,residual activity,[9],96%
same,residual activity,[10],97%
same,residual activity,[11],107%
same,residual activity,[3],97%
same,residual activity,[4],74%
same,residual activity,[12],104%
same,residual activity,[5],103%
same,residual activity,[17],92%
same,residual activity,[18],67%
same,residual activity,[13],72%
same,residual activity,[14],27%
same,residual activity,[15],79%
COc1ccc(CNC(=O)Nc2ncc([N+](=O)[O-])s2)cc1,residual activity,[19],102%
same,residual activity,[20],77%
same,residual activity,[1],100%
same,residual activity,[2],78%
same,residual activity,[7],112%
same,residual activity,[8],113%
same,residual activity,[12],31%
same,residual activity,[5],28%
same,residual activity,[17],74%
same,residual activity,[18],49%
same,residual activity,[15],59%
O=C1Cc2c([nH]c3ccc([N+](=O)[O-])cc23)-c2ccccc2N1,residual activity,[19],74%
same,residual activity,[20],59%
same,residual activity,[7],125%
same,residual activity,[8],109%
same,residual activity,[16],112%
same,residual activity,[9],102%
same,residual activity,[3],35%
same,residual activity,[4],43%
same,residual activity,[12],40%
same,residual activity,[5],48%
same,residual activity,[17],49%
same,residual activity,[18],24%
same,residual activity,[13],30%
same,residual activity,[14],20%
same,residual activity,[15],29%
N#C/C(=C1/Nc2ccccc2S1)c1ccnc(NCCc2cccnc2)n1,residual activity,[6],60%
same,residual activity,[1],100%
same,residual activity,[2],45%
same,residual activity,[16],117%
same,residual activity,[9],67%
same,residual activity,[10],89%
same,residual activity,[11],60%
same,residual activity,[3],96%
same,residual activity,[4],73%
same,residual activity,[12],81%
same,residual activity,[5],44%
same,residual activity,[17],78%
same,residual activity,[18],33%
same,residual activity,[15],68%
CC(C)(C)c1nc2c3ccc(F)cc3c3c(=O)[nH]ccc3c2[nH]1,residual activity,[6],9%
same,residual activity,[16],119%
same,residual activity,[10],67%
same,residual activity,[11],27%
same,residual activity,[13],45%
same,residual activity,[14],26%
same,residual activity,[15],28%
N#Cc1c(NC(=O)c2cccc3ccccc23)sc2c1CCCC2,residual activity,[19],128%
same,residual activity,[20],88%
same,residual activity,[10],89%
same,residual activity,[11],97%
same,residual activity,[4],95%
same,residual activity,[12],99%
same,residual activity,[5],135%
same,residual activity,[14],77%
same,residual activity,[15],92%
O=C(NC(NC(=S)Nc1ccc(F)c([N+](=O)[O-])c1)C(Cl)(Cl)Cl)C(c1ccccc1)c1ccccc1 (centres undefined),residual activity,[20],59%
same,residual activity,[2],73%
same,residual activity,[9],83%
same,residual activity,[11],103%
same,residual activity,[13],99%
same,residual activity,[14],82%
same,residual activity,[15],93%
Fc1ccc(-c2nc3n(c2-c2ccncc2)CCS3)cc1,residual activity,[19],137%
same,residual activity,[5],97%
same,residual activity,[13],98%
same,residual activity,[14],82%
same,residual activity,[15],89%
CSc1nc(-c2ccc(F)cc2)c(-c2ccnc(NC(C)c3ccccc3)c2)[nH]1 (centres undefined),residual activity,[19],126%
same,residual activity,[20],53%
same,residual activity,[1],87%
same,residual activity,[2],68%
same,residual activity,[8],78%
same,residual activity,[9],78%
same,residual activity,[3],102%
same,residual activity,[4],87%
same,residual activity,[12],84%
same,residual activity,[5],71%
same,residual activity,[18],80%
same,residual activity,[13],86%
same,residual activity,[14],83%
same,residual activity,[15],97%
COc1ccc(-c2cnc3c(-c4ccsc4)cnn3c2)cc1,residual activity,[7],93%
same,residual activity,[8],124%
same,residual activity,[11],98%
same,residual activity,[4],82%
same,residual activity,[17],33%
same,residual activity,[18],48%
same,residual activity,[13],53%
same,residual activity,[14],19%
same,residual activity,[15],21%
O=c1c(-c2ccc(F)cc2)c(-c2ccncc2)[nH]n1-c1ccc(Cl)cc1,residual activity,[19],127%
same,residual activity,[20],40%
same,residual activity,[7],123%
same,residual activity,[5],65%
same,residual activity,[17],100%
same,residual activity,[18],50%
O=c1cc(N2CCOCC2)oc2c(-c3ccccc3)cccc12,residual activity,[20],81%
same,residual activity,[7],101%
same,residual activity,[8],73%
same,residual activity,[9],70%
same,residual activity,[10],101%
O=C(Nc1nc2ccccc2n1CCN1CCOCC1)c1cccc([N+](=O)[O-])c1,residual activity,[6],87%
same,residual activity,[16],114%
same,residual activity,[3],101%
same,residual activity,[4],74%
same,residual activity,[12],102%
same,residual activity,[13],38%
same,residual activity,[14],29%
same,residual activity,[15],36%
COc1ccc(COc2ccc(Cc3cnc(N)nc3N)cc2OC)cc1,residual activity,[19],112%
same,residual activity,[1],112%
same,residual activity,[2],76%
same,residual activity,[16],131%
